An excerpt weighted towards active compounds, which were near 7.9% of everything screened.
HCMV antiviral – human cytomegalovirus inhibition; HFF cells, HCMV-luciferase reporter, 72 h; hits give low values; activity change, negative = inhibition, % at 57.5 µM; 410,000 compounds, 4.5% hits; AID 1259415; in the data active = activity change below about -60%; inconclusive = no clear call, values can overlap the other calls; inactive = above about -39%
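HFF cells seeded 16 h at 37C, treated with compounds, infected with luciferase-reporter HCMV at MOI 1 PFU/cell; luciferase read at 72 h post infection, normalized to buffer-only and Salinomycin controls.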
FMDV antiviral – blocks foot and mouth disease virus | AID 1159524 | FMDV antiviral cell-based qHTS | 410,000 compounds, 1.2% hits | Potency, µM (titrated, usually from 57.9 µM), actives largely listed as inhibitors; calls by dose curve; tested in HEK293T cells; also: read-out not given here; nearly all actives have a fitted effect of over 45% in size
Marburg entry inh – inhibitors of Marburg virus binding or cell entry | Marburg virus pseudotyped entry inhibition, cell reporter | Potency, µM (series often up to 37.8 µM), actives largely listed as inhibitors | 300,000 compounds, 1.8% hits | AID 540276; calls by dose curve; tested in HEK293 cells
HCV inh – inhibitors of hepatitis C virus infection. 340,000 compounds, 3.4% hits. Huh7.5.1 HCVcc-Cre infection, luciferase reporter, 44 h. Potency, µM (titrated, usually from 41.8 µM), usual class: inhibitors; active = well fitted inhibition curve with a large enough effect; inconclusive = small, poorly fitted or top-dose-only effect, or another doubt; inactive = no such curve, though single readings can be large or run the other way
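Whole-lifecycle infectious HCVcc-Cre system; cells 1,000/well, compound then virus (~0.5 moi) added 4 h after plating, 44 h culture. Luciferase read 15 sec following 15 min substrate incubation, room temp.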
LASV entry inh – inhibitors of Lassa virus binding or cell entry | Lassa virus pseudotype entry inhibition, cell reporter | Potency, µM (top dose mostly 37.9 µM), most hits filed as inhibitors | 300,000 compounds, 1.2% hits; calls by dose curve; tested in HEK293 cells; also: nearly all actives have a fitted effect of over 50% in size
Each line names hits and unclear results; the compound was inactive in the other large screens; ! = not active in a repeat.

COc1cc2c(=O)[nH]c3cc([N+](=O)[O-])ccc3c2cc1[N+](=O)[O-]	HCMV antiviral -94 (no result: Marburg entry inh, HCV inh, LASV entry inh)
COc1ccc(CCNC(=O)CCc2cn(Cc3ccc(C)cc3)c3ccccc23)c(OC)c1OC	HCMV antiviral inconclusive (no result: Marburg entry inh, HCV inh)
CCCc1cnc2c(c1SCC(=O)Nc1ccc([N+](=O)[O-])cc1)c(=O)n(C)c(=O)n2C	FMDV antiviral 16µM, LASV entry inh inconclusive (no result: Marburg entry inh, HCV inh)
CC(=O)c1ccc(N2CCN(c3ncnc4c3c(-c3ccccc3)cn4-c3cccc(C)c3)CC2)cc1	HCMV antiviral inconclusive (no result: Marburg entry inh, HCV inh)
Cc1ccccc1NC(=S)NC12CN3CN(CN(C3)C1)C2	none (no result: LASV entry inh)
CCN(CC)C(=O)c1sc(NC(=O)C(Sc2ccccc2)c2ccccc2)c(C(=O)OC(C)C)c1C (stereo not given)	Marburg entry inh inconclusive, HCV inh 10µM, LASV entry inh inconclusive
Cc1ccc(NC(=S)N2CC(C)OC(C)C2)cc1C (stereo not given)	Marburg entry inh inconclusive
COc1ccc(C2=NOC(C(=O)Nc3cc(C)on3)C2)cc1 (stereo not given)	none (no result: Marburg entry inh, LASV entry inh)
O=C(c1cnccn1)N1CCC2(CCCN(c3ccccn3)C2)CC1	none (no result: HCMV antiviral, Marburg entry inh, HCV inh, LASV entry inh)
NS(=O)(=O)c1ccc(CCNC(=S)Nc2ccc(F)cc2)cc1	HCMV antiviral -61
Cc1cccc(OCC(=O)NCCc2nc3ccccc3[nH]2)c1C	none (no result: HCV inh)
Cn1c(-c2cccc(F)c2)cc2cnc(Nc3cccnc3)cc21	none (no result: FMDV antiviral, Marburg entry inh, HCV inh, LASV entry inh)
Cc1ccccc1N1CC(c2nc3ccccc3n2Cc2ccc(Br)cc2)CC1=O (stereo not given)	HCMV antiviral -78, LASV entry inh inconclusive (no result: HCV inh)
CNC(=O)N(O)C1N(/N=C/c2cc(Br)ccc2O)C(=S)SC1(C)C (stereo not given)	HCV inh 11µM (no result: Marburg entry inh, LASV entry inh)
Cc1ccc(-n2nnnc2SCC(=O)c2cc(C)n(-c3cc(C)on3)c2C)c(C)c1	HCV inh inconclusive, LASV entry inh 1.5µM (no result: FMDV antiviral)
COc1ccc([N+](=O)[O-])cc1/C=N/Nc1nc(N2CCCCC2)nc(N2CCCCC2)n1	FMDV antiviral inconclusive, HCV inh 20µM
CNC(=O)[C@@H]1C[C@H](Sc2nc3ccccc3[nH]2)CN1Cc1cccc(C(F)(F)F)c1	none (no result: HCMV antiviral, Marburg entry inh, HCV inh, LASV entry inh)
CC(=O)c1ccc(NC(=O)c2cccc(NC(=O)N3CCSc4ncccc43)c2)cc1	none (no result: Marburg entry inh, HCV inh)
COc1ccc(C2=NN(C(=O)CCC(=O)O)C(c3ccc(OC)c(OC)c3)C2)cc1 (stereo not given)	HCMV antiviral -102
Cc1ccc(N2C(=O)c3ccccc3C2Nc2ccccc2F)nc1 (stereo not given)	FMDV antiviral inconclusive, HCV inh inconclusive (no result: Marburg entry inh, LASV entry inh)
O=C1c2[nH]nc(-c3ccccc3)c2C(c2ccccc2)N1c1cccc(C(F)(F)F)c1 (stereo not given)	HCMV antiviral -108, FMDV antiviral inconclusive, LASV entry inh inconclusive (no result: Marburg entry inh, HCV inh)
COCCN(C)C(=O)c1cnn(-c2ncc3c(n2)-c2ccccc2CC3)c1C	none (no result: HCMV antiviral, Marburg entry inh, HCV inh, LASV entry inh)
COCCNC(=S)N(CCc1c(C)[nH]c2ccc(Cl)cc12)Cc1cccs1	Marburg entry inh inconclusive, HCV inh 7.08µM, LASV entry inh inconclusive
CCn1c(=O)c2cc(C(=O)NCCCOC)sc2c2ccccc21	HCV inh inconclusive
O=C1c2[nH]nc(-c3ccc(Br)cc3)c2C(c2cccc(O)c2)N1c1ccc(Cl)cc1 (stereo not given)	HCMV antiviral -105, FMDV antiviral inconclusive, Marburg entry inh inconclusive, LASV entry inh inconclusive (no result: HCV inh)
COc1ccc(NC(=O)/C(C#N)=C/c2c(C)nn(-c3ccc(F)cc3)c2Cl)cc1OC	FMDV antiviral 22.4µM, Marburg entry inh inconclusive, LASV entry inh inconclusive
CCn1c(-c2cccc(OC)c2)nc2cc(NC(C)=O)cc(C(=O)N(C)CC3COCCO3)c21 (stereo not given)	none (no result: HCMV antiviral, Marburg entry inh, HCV inh, LASV entry inh)
Cc1ccc(/C=N/NC(=O)CNC(=O)c2cccc([N+](=O)[O-])c2C)o1	none (no result: Marburg entry inh, LASV entry inh)
COc1ccc(CN(CCC(c2ccc(F)cc2)C2CCOC(C)(C)C2)C(=O)c2ccco2)cc1 (stereo not given)	FMDV antiviral inconclusive, Marburg entry inh 7.94µM!, HCV inh inconclusive, LASV entry inh inconclusive
CCOC(=O)c1cc(=O)c2ccc(OCC(=O)Nc3ccc(F)cc3)cc2o1	none (no result: Marburg entry inh, LASV entry inh)
COC1(OC)C(/C=C/c2ccc(C)cc2)C(C#N)(C#N)C1(OC)OC (stereo not given)	FMDV antiviral 22µM, Marburg entry inh inconclusive, HCV inh inconclusive, LASV entry inh inconclusive
O=C1C(=O)c2ccccc2C(O)=C1CC=C(Cl)Cl	HCMV antiviral -95, FMDV antiviral inconclusive, Marburg entry inh inconclusive, LASV entry inh 3.2µM
CN1C(=O)/C(=C\c2ccncc2)SC1=Nc1ccccc1	HCMV antiviral -67, FMDV antiviral inconclusive, Marburg entry inh inconclusive, LASV entry inh inconclusive
Cc1ccccc1CN1C(=O)c2ccccc2Sc2ccc(C(=O)NC3CCCCC3)cc21	none (no result: Marburg entry inh, HCV inh)
CC1=C(C#N)C(/C=N/OCc2ccc(F)cc2Cl)CC(=O)N1 (stereo not given)	HCMV antiviral -80, LASV entry inh inconclusive
CC(C)=CCC1=C(O)c2ccccc2C(=O)C1=O	none (no result: HCMV antiviral, Marburg entry inh, HCV inh, LASV entry inh)
COc1ccc2c(O)c(-c3c(C)cc(C)cc3C)c(=O)[nH]c2c1	HCMV antiviral -63
O=C(CCc1nnc(CCCc2ccccc2)o1)NCCCC1CCCC1	LASV entry inh inconclusive
COC(=O)c1cc(C(=O)N2CCN(c3cccc(Cl)c3)CC2)cc([N+](=O)[O-])c1	HCMV antiviral -68, Marburg entry inh inconclusive, LASV entry inh inconclusive
Cc1ccc(NC(=O)c2cnn(-c3ccccc3)c2C)cc1C	HCMV antiviral -61, Marburg entry inh inconclusive, HCV inh inconclusive, LASV entry inh 3.2µM
COc1ccc(-n2ccnc(NCCc3ccccc3)c2=O)cc1OC	none (no result: Marburg entry inh, HCV inh)
O=C(NC[C@H](O)c1ccccc1)c1ccccc1	none (no result: HCMV antiviral, Marburg entry inh, HCV inh, LASV entry inh)
CCn1cc(C(=O)NC(C)c2ccccc2)c(=O)c2cc(S(=O)(=O)N3CCc4ccccc4C3)ccc21 (stereo not given)	none (no result: HCV inh)
CCN1CCC(Nc2ccnc3cc(Cl)ccc23)CC1	HCMV antiviral -90, Marburg entry inh 13µM
CCOC(=O)c1c(-c2ccccc2)csc1NC(=O)C(C)NCCCN1CCOCC1 (stereo not given)	Marburg entry inh inconclusive, HCV inh 10µM, LASV entry inh inconclusive
Cc1cc(C)c(S(=O)(=O)Nc2cc(-c3cn4ccccc4n3)ccc2C)cc1C	LASV entry inh inconclusive (no result: HCV inh)
Cc1ccc(S(=O)(=O)c2ccc([N+](=O)[O-])cn2)cc1	HCMV antiviral -94.9, FMDV antiviral 25.1µM, Marburg entry inh 3.98µM, HCV inh inconclusive, LASV entry inh inconclusive
O=C(CCCCCNC(=O)N1CCn2c1nc1ccccc12)NCc1ccc(F)cc1	none
O=C1C=CC(=O)C(C2=C3C(=O)N(CCc4ccccc4)CC(=O)N3CCC2)=C1	HCMV antiviral -99.1, FMDV antiviral inconclusive, HCV inh inconclusive, LASV entry inh inconclusive
COc1cccc(C2=NOC(C(=O)Nc3cc(C)on3)C2)c1 (stereo not given)	HCMV antiviral -102
CC/C(=N\NC(=O)CCC(=O)NCc1ccccc1)c1ccc(O)cc1	HCV inh inconclusive, LASV entry inh inconclusive
CC(C)NC(=S)NC(=O)c1ccc(-c2ccccc2)cc1	HCMV antiviral -81, Marburg entry inh inconclusive, HCV inh 14µM
CCCn1c(=O)n(-c2ccccc2)c(=O)c2sc3ccccc3c21	none (no result: HCV inh)
CCOC(=O)c1sc2ccccc2c1S(=O)(=O)N1CCN(c2cc(C)ccc2C)CC1	none (no result: Marburg entry inh, HCV inh)
CC(C)CCOc1ccc(-c2c(=O)n(OCc3ccc([N+](=O)[O-])cc3)c3ccccc3[n+]2[O-])cc1	HCMV antiviral -69.0, HCV inh inconclusive
Clc1ccc(CN=C(Nc2ccccc2)NC2CCCCC2)cc1	HCMV antiviral -77, Marburg entry inh inconclusive, HCV inh inconclusive, LASV entry inh inconclusive
